Test results: PubChem BioAssay (NCI)
About 83,000 compounds went through this panel and 20% of them were active in at least one assay; those are over-represented in the sample as a whole.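 Results are percent growth after 48 hours of single-concentration exposure. 100 means growth as in untreated cells, lower positive values show inhibition; negative values down to -100 show cell death.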 Calls of active or inactive are those of the source. The calls were made as follows: active = growth percent below 10; inactive = the rest.

test system: A549/ATCC NSCLC; test: NCI-60 one-dose screen, 48 h (100 = growth as untreated, 0 = no growth, -100 = all killed); conditions: 10 µM

Row | SMILES | growth
1 | CNC(=S)Sc1ccc([N+](=O)[O-])cc1[N+](=O)[O-] | 80.8% (inactive)
2 | O=C(CCc1ccccc1)N1CCN(C(=O)CCc2ccccc2)CC1 | 99.9% (inactive)
3 | Cn1cnc([N+](=O)[O-])c1/C=C1\Oc2ccc(Cl)cc2C1=O | 98.4% (inactive)
4 | NC1CCC(Nc2nc(NCc3ccc(-c4ccco4)nc3)c3ncn(C4CCCC4)c3n2)CC1 (stereo unspecified) | 3.69% (active)
5 | CCCCCN(CCCCC)C(C)C(O)c1ccc2cc(Cl)c3ccccc3c2c1 (stereo unspecified) | 102% (inactive)
6 | O=C(NNC(=O)c1ccncc1)Nc1ccc([N+](=O)[O-])cc1 | 106% (inactive)
7 | CC1(C)CNC(=O)N1 | 93.3% (inactive)
8 | O=C(N/N=C/c1ccccc1O)c1ccccc1 | 38.7% (inactive)
9 | CCn1nc(-c2ccccn2)c2cccnc2c1=S | 44.8% (inactive)
10 | CCN(CC)CCn1c(=N)n(CC(O)c2ccc(Cl)c(Cl)c2)c2ccccc21 (stereo unspecified) | 89.6% (inactive)
11 | O=C(O)c1ccc(CNc2ccc(C(=O)CCl)cc2)cc1 | 94.9% (inactive)
12 | COc1cc(CSc2nc3ccc(C)cc3c(=O)n2Cc2ccccc2)cc(OC)c1OC | 40% (inactive)
13 | COc1cc(C(c2c[nH]c3ccccc23)N2CCCC2)ccc1OCc1ccccc1 (stereo unspecified) | 94.5% (inactive)
14 | Cn1c([N+](=O)[O-])cnc1C=C1C(=O)c2ccccc2C1=O | 65.6% (inactive)
15 | [O-]c1c[n+](-c2ccc(Cl)cc2)no1 | 108% (inactive)
16 | O=C1CC[C@@H](C(=O)N[C@H]2CSSC[C@@H](C(=O)NCCc3ccccc3)NC(=O)[C@H](Cc3ccccc3)NC(=O)[C@@H]3CCCN3C(=O)[C@@H]3CCCN3C2=O)N1 | 86.2% (inactive)
17 | COc1cc(C2C(C#N)=C(c3c[nH]c4ccccc34)Nc3nc(N)[nH]c(=O)c32)cc(OC)c1OC (stereo unspecified) | 105% (inactive)
18 | COc1cc(C(=O)n2nc(N)c3c(C)cc(C)nc32)cc(OC)c1OC | 55.7% (inactive)
19 | N#CN1CC[C@H](C(=O)Nc2ncc(-c3ccccc3)s2)C1 | -5.79% (active)

Row | SMILES | growth
20 | COC(=O)[C@]12CC[C@@H](C)[C@H](C)[C@@H]1C1=CC[C@@H]3[C@@]4(C)C[C@@H](O)[C@H](O)[C@@](C)(CO)[C@@H]4[C@H](O)C[C@@]3(C)[C@]1(C)CC2 | -62.3% (active)
21 | O=C1/C(=C/c2ccc(O)cc2)Oc2ccc(Cl)cc21 | 79.7% (inactive)
22 | COc1ccc(/C=C2\CCC3C(CCCC34OCCO4)C2=O)cc1 (stereo unspecified) | 89.7% (inactive)
23 | Cc1ccc2c3c(cccc13)-c1ccccc1C2=O | 81.8% (inactive)
24 | COc1ccc(C(=O)/C=C/c2cc(-c3ccc4c(c3)OCO4)n[nH]2)cc1OC | 37.9% (inactive)
25 | N=C(N)c1ccc(-c2ccc(-c3ccccc3)s2)cc1F | -74.2% (active)
26 | CN(C)c1ccc2c(c1)OC(N)=C(C#N)C2c1ccc2c(c1)CCCN2C (stereo unspecified) | 27.5% (inactive)
27 | CCOC(=O)c1c(C(F)(F)F)n([O-])c2ccc(OC)cc2[n+]1=O | 26.8% (inactive)
28 | CNC(=O)c1cc(Oc2ccc(NC(=O)Nc3ccc(Cl)c(OC4CCCCC4)c3)c(F)c2)ccn1 | 26.6% (inactive)
29 | COC(=O)[C@]12CC[C@@H](C)[C@H](C)[C@@H]1C1=CC[C@@H]3[C@@]4(C)CC(=O)[C@H](O)[C@@]5(C)COC(=C45)C[C@@]3(C)[C@]1(C)CC2 | -60.4% (active)
30 | O=[N+]([O-])c1ccc(-c2nc(Cl)c3c(n2)CCCC3)o1 | 83% (inactive)
31 | C/C(=N\NC(N)=S)C(C)(C)O | 83.4% (inactive)
32 | FC(F)(F)c1ccc(-c2ncc(-c3ccc(C(F)(F)F)cc3)c(NCc3cc(C(F)(F)F)cc(C(F)(F)F)c3)n2)cc1 | 65.7% (inactive)
33 | Oc1[nH]c2ccccc2c1/C=c1/cc2c(c(-c3ccc(C(F)(F)F)cc3)n1)=Nc1ccccc1-2 | 56.8% (inactive)
34 | Cc1ccc(C(=O)O)c(N)c1C | 111% (inactive)
35 | CC(=O)n1nc(C(=O)OC(C)(C)C)c2cc(F)c(F)cc21 | 95.9% (inactive)
36 | COc1cc(N=C2C(=O)N(Cc3ccccc3)c3ccccc32)cc(OC)c1OC | 103% (inactive)
37 | NC(N)=NS(=O)(=O)c1ccc(Nc2ccc3nnc(-c4ccncc4)n3n2)cc1 | 108% (inactive)
38 | CC(=O)c1ccc(NCn2nc(-c3ccc(Cl)cc3)oc2=S)cc1 | 79.2% (inactive)

test system: 786-0 renal; test: as above; conditions: 10 µM

Row | SMILES | growth
39 | CNC(=S)Sc1ccc([N+](=O)[O-])cc1[N+](=O)[O-] | 93.9% (inactive)
40 | O=C(CCc1ccccc1)N1CCN(C(=O)CCc2ccccc2)CC1 | 94.6% (inactive)
41 | Cn1cnc([N+](=O)[O-])c1/C=C1\Oc2ccc(Cl)cc2C1=O | 91.9% (inactive)
42 | NC1CCC(Nc2nc(NCc3ccc(-c4ccco4)nc3)c3ncn(C4CCCC4)c3n2)CC1 (stereo unspecified) | 8.51% (active)
43 | CCCCCN(CCCCC)C(C)C(O)c1ccc2cc(Cl)c3ccccc3c2c1 (stereo unspecified) | 98.5% (inactive)
44 | O=C(NNC(=O)c1ccncc1)Nc1ccc([N+](=O)[O-])cc1 | 107% (inactive)
45 | CC1(C)CNC(=O)N1 | 94.3% (inactive)
46 | O=C(N/N=C/c1ccccc1O)c1ccccc1 | 17.9% (inactive)
47 | CCn1nc(-c2ccccn2)c2cccnc2c1=S | 106% (inactive)
48 | CCN(CC)CCn1c(=N)n(CC(O)c2ccc(Cl)c(Cl)c2)c2ccccc21 (stereo unspecified) | 79.9% (inactive)
49 | O=C(O)c1ccc(CNc2ccc(C(=O)CCl)cc2)cc1 | 109% (inactive)
50 | COc1cc(CSc2nc3ccc(C)cc3c(=O)n2Cc2ccccc2)cc(OC)c1OC | 46.8% (inactive)
51 | COc1cc(C(c2c[nH]c3ccccc23)N2CCCC2)ccc1OCc1ccccc1 (stereo unspecified) | 87.4% (inactive)
52 | Cn1c([N+](=O)[O-])cnc1C=C1C(=O)c2ccccc2C1=O | 41.1% (inactive)
53 | [O-]c1c[n+](-c2ccc(Cl)cc2)no1 | 108% (inactive)
54 | O=C1CC[C@@H](C(=O)N[C@H]2CSSC[C@@H](C(=O)NCCc3ccccc3)NC(=O)[C@H](Cc3ccccc3)NC(=O)[C@@H]3CCCN3C(=O)[C@@H]3CCCN3C2=O)N1 | 99% (inactive)
55 | COc1cc(C2C(C#N)=C(c3c[nH]c4ccccc34)Nc3nc(N)[nH]c(=O)c32)cc(OC)c1OC (stereo unspecified) | 100% (inactive)
56 | COc1cc(C(=O)n2nc(N)c3c(C)cc(C)nc32)cc(OC)c1OC | 90.4% (inactive)
57 | N#CN1CC[C@H](C(=O)Nc2ncc(-c3ccccc3)s2)C1 | 3.56% (active)

Row | SMILES | growth
58 | COC(=O)[C@]12CC[C@@H](C)[C@H](C)[C@@H]1C1=CC[C@@H]3[C@@]4(C)C[C@@H](O)[C@H](O)[C@@](C)(CO)[C@@H]4[C@H](O)C[C@@]3(C)[C@]1(C)CC2 | -65.1% (active)
59 | O=C1/C(=C/c2ccc(O)cc2)Oc2ccc(Cl)cc21 | 71.4% (inactive)
60 | COc1ccc(/C=C2\CCC3C(CCCC34OCCO4)C2=O)cc1 (stereo unspecified) | 96.2% (inactive)
61 | Cc1ccc2c3c(cccc13)-c1ccccc1C2=O | 99.4% (inactive)
62 | COc1ccc(C(=O)/C=C/c2cc(-c3ccc4c(c3)OCO4)n[nH]2)cc1OC | 71.7% (inactive)
63 | N=C(N)c1ccc(-c2ccc(-c3ccccc3)s2)cc1F | -85% (active)
64 | CN(C)c1ccc2c(c1)OC(N)=C(C#N)C2c1ccc2c(c1)CCCN2C (stereo unspecified) | 43.7% (inactive)
65 | CCOC(=O)c1c(C(F)(F)F)n([O-])c2ccc(OC)cc2[n+]1=O | 42.2% (inactive)
66 | CNC(=O)c1cc(Oc2ccc(NC(=O)Nc3ccc(Cl)c(OC4CCCCC4)c3)c(F)c2)ccn1 | 90.4% (inactive)
67 | COC(=O)[C@]12CC[C@@H](C)[C@H](C)[C@@H]1C1=CC[C@@H]3[C@@]4(C)CC(=O)[C@H](O)[C@@]5(C)COC(=C45)C[C@@]3(C)[C@]1(C)CC2 | -76.5% (active)
68 | O=[N+]([O-])c1ccc(-c2nc(Cl)c3c(n2)CCCC3)o1 | 107% (inactive)
69 | C/C(=N\NC(N)=S)C(C)(C)O | 96.3% (inactive)
70 | FC(F)(F)c1ccc(-c2ncc(-c3ccc(C(F)(F)F)cc3)c(NCc3cc(C(F)(F)F)cc(C(F)(F)F)c3)n2)cc1 | 53.9% (inactive)
71 | Oc1[nH]c2ccccc2c1/C=c1/cc2c(c(-c3ccc(C(F)(F)F)cc3)n1)=Nc1ccccc1-2 | 66% (inactive)
72 | Cc1ccc(C(=O)O)c(N)c1C | 103% (inactive)
73 | CC(=O)n1nc(C(=O)OC(C)(C)C)c2cc(F)c(F)cc21 | 97.5% (inactive)
74 | COc1cc(N=C2C(=O)N(Cc3ccccc3)c3ccccc32)cc(OC)c1OC | 103% (inactive)
75 | NC(N)=NS(=O)(=O)c1ccc(Nc2ccc3nnc(-c4ccncc4)n3n2)cc1 | 104% (inactive)
76 | CC(=O)c1ccc(NCn2nc(-c3ccc(Cl)cc3)oc2=S)cc1 | 105% (inactive)
